Measured values as given in the supplement of paper PMC11732987, “Enantioselective OTUD7B fragment discovery through chemoproteomics screening and high-throughput optimisation” (Communications Chemistry, 2025).

Legend:
Test in all cases: log2 ratio of Biotin-Ahx-Ub-VS probe labelling (fragment/DMSO); higher = less target engagement (more negative = stronger competition), active = hit call of the paper (q ≤ 0.05, log2 ratio ≤ -1)
Settings in all cases: compound concentration: 200 uM; treatment time: 3 h
USP19 = biological target: T1, USP19 (UniProt O94966)
T1 sequence (whole entry): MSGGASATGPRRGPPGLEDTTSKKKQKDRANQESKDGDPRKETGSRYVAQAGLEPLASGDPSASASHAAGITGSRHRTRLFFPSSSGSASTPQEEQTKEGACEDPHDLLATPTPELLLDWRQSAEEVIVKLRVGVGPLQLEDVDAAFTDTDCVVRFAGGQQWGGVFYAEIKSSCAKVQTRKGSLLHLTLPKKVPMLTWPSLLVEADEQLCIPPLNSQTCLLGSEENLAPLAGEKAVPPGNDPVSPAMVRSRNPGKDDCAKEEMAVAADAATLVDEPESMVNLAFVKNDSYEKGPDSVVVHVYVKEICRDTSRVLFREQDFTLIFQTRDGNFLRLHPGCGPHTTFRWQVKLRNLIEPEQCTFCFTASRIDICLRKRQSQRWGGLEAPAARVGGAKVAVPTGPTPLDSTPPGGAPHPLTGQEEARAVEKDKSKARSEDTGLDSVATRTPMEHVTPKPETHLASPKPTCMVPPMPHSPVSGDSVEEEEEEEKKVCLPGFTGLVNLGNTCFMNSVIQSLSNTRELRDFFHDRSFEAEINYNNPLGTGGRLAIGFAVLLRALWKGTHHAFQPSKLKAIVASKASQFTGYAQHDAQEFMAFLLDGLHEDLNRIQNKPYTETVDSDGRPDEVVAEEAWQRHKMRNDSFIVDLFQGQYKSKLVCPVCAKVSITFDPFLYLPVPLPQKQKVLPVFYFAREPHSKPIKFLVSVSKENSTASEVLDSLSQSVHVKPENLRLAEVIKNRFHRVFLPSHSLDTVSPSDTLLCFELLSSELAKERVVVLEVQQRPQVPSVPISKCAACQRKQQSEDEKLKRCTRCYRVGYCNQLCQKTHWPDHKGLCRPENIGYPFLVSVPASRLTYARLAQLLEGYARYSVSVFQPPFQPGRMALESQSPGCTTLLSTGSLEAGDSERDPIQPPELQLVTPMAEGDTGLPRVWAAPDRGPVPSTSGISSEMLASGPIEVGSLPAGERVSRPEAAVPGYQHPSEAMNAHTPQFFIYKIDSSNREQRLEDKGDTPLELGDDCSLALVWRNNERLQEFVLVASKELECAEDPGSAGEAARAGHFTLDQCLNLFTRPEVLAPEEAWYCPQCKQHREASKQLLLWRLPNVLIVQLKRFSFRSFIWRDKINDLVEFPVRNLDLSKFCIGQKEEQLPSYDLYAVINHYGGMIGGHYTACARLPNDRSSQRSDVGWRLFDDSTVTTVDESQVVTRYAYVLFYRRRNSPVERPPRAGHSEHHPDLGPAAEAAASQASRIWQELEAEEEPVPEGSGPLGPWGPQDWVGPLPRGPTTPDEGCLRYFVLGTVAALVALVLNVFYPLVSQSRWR
In short: (§1)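 Average log2 ratios of fragment over vehicle were obtained by unpaired t-test from global-median-normalised Spectronaut label-free quantities. Proteins with ≥2 unique peptides were included. HEK293T lysate (495 µg per sample) was treated in triplicate with fragment at 200 µM or vehicle for 3 h, then with Biotin-Ahx-Ub-VS at 0.5 µM final for 1 h, and labelled DUBs were NeutrAvidin-enriched and run by diaPASEF LC-MS/MS.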

USP22 = biological target: T2, USP22 (UniProt Q9UPT9)
T2 sequence (whole entry): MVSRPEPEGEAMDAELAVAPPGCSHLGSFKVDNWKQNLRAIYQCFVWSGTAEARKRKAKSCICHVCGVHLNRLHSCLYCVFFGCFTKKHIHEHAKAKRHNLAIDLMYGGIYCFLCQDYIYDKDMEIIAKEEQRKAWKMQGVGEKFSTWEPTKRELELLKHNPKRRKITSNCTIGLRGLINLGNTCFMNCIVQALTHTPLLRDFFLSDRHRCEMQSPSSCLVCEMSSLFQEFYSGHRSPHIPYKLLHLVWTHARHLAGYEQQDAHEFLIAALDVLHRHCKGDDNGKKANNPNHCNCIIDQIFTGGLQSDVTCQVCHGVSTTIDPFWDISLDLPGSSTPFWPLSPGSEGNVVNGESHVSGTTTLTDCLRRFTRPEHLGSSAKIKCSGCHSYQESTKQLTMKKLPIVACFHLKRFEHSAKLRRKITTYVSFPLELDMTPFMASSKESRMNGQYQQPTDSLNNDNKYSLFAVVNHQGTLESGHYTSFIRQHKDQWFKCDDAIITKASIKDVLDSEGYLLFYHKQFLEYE
In short: as §1

USP24 = USP24 (UniProt Q9UPU5)
USP24, sequence (Q9UPU5 whole entry): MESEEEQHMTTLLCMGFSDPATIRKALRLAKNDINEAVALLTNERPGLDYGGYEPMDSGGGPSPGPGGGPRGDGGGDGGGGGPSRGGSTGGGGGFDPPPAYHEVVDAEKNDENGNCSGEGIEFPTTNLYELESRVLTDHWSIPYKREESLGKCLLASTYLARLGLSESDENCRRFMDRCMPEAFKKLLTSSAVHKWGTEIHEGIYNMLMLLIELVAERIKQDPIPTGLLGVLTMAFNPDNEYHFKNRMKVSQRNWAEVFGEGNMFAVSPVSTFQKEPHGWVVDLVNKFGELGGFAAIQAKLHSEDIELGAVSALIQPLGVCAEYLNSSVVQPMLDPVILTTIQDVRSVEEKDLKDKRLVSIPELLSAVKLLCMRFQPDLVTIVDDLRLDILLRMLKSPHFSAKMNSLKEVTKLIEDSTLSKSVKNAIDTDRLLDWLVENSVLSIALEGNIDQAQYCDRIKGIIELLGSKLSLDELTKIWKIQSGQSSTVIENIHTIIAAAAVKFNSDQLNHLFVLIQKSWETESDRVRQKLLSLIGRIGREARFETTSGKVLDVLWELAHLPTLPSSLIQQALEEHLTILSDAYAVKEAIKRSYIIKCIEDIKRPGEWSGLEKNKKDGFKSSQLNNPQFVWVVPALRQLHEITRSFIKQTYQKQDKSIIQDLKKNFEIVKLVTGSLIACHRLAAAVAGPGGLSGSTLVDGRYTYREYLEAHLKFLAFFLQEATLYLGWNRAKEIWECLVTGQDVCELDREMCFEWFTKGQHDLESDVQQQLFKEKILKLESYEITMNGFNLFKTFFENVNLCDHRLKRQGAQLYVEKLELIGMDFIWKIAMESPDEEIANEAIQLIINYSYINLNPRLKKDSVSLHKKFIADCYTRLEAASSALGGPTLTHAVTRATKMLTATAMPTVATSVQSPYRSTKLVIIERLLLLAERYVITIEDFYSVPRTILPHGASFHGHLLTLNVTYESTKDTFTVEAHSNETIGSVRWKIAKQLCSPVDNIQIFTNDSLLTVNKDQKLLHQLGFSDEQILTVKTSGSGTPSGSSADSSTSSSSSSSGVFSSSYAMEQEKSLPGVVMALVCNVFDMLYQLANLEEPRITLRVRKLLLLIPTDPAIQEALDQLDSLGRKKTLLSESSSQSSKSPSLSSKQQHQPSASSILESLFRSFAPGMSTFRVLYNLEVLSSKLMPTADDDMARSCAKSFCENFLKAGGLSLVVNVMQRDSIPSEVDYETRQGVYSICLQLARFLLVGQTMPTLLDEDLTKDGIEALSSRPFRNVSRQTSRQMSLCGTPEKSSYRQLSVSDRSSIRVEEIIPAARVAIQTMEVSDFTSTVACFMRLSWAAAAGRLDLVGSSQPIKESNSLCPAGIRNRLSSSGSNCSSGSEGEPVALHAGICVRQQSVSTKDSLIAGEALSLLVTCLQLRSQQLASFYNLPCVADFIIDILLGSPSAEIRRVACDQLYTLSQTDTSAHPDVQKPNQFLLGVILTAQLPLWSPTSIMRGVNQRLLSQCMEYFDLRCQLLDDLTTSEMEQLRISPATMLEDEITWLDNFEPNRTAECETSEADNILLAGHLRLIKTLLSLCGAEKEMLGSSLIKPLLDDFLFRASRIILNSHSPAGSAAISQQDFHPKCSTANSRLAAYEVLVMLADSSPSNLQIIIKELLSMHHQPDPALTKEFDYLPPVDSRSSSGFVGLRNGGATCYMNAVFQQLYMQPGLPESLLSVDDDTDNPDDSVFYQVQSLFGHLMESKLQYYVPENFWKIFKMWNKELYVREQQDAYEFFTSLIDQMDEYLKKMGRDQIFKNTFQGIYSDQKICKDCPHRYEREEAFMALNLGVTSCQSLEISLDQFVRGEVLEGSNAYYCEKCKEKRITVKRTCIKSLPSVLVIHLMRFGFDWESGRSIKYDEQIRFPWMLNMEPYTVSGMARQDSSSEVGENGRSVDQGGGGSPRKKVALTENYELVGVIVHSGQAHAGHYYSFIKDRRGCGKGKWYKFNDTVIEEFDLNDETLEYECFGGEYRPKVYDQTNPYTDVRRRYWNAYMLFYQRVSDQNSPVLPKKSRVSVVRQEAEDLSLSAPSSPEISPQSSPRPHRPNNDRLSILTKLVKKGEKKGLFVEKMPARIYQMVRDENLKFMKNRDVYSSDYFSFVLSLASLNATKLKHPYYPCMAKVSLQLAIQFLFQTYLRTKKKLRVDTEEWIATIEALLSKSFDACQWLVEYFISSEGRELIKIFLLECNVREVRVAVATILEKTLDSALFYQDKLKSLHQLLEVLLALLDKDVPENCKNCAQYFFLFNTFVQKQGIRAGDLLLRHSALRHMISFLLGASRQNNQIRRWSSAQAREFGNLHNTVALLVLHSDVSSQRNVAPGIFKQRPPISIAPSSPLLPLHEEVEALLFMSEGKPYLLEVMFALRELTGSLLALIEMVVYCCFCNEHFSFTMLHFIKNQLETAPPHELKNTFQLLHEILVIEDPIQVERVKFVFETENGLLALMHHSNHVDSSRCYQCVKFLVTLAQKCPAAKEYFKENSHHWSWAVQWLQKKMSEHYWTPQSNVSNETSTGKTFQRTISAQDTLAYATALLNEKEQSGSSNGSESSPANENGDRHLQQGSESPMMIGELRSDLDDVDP
In short: as §1

USP25 = biological target: T3, USP25 (UniProt Q9UHP3)
T3 sequence (whole entry): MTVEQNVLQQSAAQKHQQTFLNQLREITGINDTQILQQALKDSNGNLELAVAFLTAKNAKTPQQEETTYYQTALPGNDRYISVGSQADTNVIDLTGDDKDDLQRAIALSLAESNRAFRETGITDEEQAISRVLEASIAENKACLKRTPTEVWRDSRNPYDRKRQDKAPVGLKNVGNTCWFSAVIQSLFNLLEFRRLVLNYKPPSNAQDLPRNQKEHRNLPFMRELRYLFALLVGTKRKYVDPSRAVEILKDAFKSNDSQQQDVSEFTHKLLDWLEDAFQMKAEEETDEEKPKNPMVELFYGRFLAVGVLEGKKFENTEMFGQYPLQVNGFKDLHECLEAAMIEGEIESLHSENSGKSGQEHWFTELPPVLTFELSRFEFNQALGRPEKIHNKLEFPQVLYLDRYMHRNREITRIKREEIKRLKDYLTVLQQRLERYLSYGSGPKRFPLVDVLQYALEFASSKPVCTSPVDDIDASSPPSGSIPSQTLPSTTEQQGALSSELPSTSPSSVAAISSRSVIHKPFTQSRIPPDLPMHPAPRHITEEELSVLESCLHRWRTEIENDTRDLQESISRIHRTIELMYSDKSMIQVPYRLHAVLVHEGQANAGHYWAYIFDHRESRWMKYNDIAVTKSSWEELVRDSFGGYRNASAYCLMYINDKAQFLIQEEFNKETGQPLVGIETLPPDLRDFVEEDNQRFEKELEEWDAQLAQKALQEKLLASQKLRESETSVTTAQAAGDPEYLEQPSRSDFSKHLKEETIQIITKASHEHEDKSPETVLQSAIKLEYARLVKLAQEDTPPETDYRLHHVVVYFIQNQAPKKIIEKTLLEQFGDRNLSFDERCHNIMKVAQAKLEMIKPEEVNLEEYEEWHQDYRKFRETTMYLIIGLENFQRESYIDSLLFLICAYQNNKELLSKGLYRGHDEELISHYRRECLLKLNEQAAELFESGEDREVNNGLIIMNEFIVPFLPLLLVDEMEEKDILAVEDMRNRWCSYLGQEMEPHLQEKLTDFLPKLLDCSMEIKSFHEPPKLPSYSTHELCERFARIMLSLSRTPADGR
In short: as §1

USP28 = biological target: T4, USP28 (UniProt Q96RU2)
T4 sequence (whole entry): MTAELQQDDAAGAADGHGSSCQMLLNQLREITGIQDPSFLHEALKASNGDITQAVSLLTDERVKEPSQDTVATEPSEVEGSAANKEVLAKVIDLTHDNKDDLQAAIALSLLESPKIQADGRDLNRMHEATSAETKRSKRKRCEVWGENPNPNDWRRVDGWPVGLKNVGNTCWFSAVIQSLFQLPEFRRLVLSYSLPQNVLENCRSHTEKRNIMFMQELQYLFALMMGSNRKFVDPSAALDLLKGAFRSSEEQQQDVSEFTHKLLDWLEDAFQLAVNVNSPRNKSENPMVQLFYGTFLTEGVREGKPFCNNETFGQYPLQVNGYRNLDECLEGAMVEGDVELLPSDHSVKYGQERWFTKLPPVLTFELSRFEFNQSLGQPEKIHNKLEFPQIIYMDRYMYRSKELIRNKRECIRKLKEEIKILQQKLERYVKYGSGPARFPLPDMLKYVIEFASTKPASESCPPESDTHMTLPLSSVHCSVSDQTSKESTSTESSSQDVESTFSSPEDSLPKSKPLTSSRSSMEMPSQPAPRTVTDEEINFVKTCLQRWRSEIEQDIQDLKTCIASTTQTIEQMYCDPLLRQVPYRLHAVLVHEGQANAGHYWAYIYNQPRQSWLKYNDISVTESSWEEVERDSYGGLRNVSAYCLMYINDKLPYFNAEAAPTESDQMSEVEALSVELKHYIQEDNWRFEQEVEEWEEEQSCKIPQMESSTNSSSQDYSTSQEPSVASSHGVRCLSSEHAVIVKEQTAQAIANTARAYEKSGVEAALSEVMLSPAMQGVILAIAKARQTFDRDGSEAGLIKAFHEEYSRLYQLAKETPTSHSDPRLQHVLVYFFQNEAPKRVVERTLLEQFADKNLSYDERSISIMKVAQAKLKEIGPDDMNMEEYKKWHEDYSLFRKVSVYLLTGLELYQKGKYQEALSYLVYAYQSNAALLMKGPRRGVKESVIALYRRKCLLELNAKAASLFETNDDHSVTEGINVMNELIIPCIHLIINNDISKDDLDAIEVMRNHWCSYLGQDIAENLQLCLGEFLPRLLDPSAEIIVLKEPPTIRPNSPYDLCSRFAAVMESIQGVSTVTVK
In short: as §1

Measured: log2 ratio of Biotin-Ahx-Ub-VS probe labelling

O=C(CN1CCN(C(=O)CCl)CC1)Nc1cccc(F)c1
inactive: USP19 -0.265 | USP22 0.00778 | USP24 -0.335 | USP25 -0.473 | USP28 -0.428
